Experimental data taken from publication PMC7862700, “An all-to-all approach to the identification of sequence-specific readers for epigenetic DNA modifications on cytosine”.

Experiments:
Assay in all cases: DAPPL (digital affinity profiling via proximity ligation, sequencing); 10 mM Tris-HCl pH 7.5, 50 mM NaCl, 1 mM DTT, 4% glycerol, room temperature, 30 min; GST-TFs on glutathione beads, 16-mer random dsDNA library, 0.1% formaldehyde crosslink after washing; high values mean tight binding
Details in all cases: protein: recombinant; tags: N-terminal GST; dsDNA, one strand shown
ETV5 = ETV5 (Homo sapiens, UniProt P41161 1-510)
Outline: (§1)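 After expression in yeast as GST fusions, human transcription factors were bound to glutathione beads, DNA-barcoded and mixed with a tag-only sample. The pools were incubated with 200 nmole of a 16-mer random double-stranded DNA library in Tris/NaCl/DTT/glycerol buffer (30 min, room temperature), washed and crosslinked with 0.1% formaldehyde. Proximity ligation with BsaI/T4 ligase ran for 1 h at 37 °C, before PCR amplification and sequencing on an Illumina NextSeq500. Binding signal is a hexamer's read frequency for a factor divided by its frequency for the tag-only sample.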

SPIC = target: T1, SPIC (Homo sapiens, UniProt Q8N5J4 1-248)
T1 sequence: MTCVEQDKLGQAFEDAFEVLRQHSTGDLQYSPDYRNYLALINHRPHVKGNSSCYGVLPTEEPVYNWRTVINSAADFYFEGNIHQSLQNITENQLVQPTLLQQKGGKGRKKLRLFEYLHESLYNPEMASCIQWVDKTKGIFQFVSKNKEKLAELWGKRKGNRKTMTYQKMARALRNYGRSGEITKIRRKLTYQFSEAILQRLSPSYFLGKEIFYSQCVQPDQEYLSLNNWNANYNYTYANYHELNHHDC
Outline: as §1

ELK4 = target: T2, ELK4 (Homo sapiens, UniProt P28324-2 1-405)
T2 sequence: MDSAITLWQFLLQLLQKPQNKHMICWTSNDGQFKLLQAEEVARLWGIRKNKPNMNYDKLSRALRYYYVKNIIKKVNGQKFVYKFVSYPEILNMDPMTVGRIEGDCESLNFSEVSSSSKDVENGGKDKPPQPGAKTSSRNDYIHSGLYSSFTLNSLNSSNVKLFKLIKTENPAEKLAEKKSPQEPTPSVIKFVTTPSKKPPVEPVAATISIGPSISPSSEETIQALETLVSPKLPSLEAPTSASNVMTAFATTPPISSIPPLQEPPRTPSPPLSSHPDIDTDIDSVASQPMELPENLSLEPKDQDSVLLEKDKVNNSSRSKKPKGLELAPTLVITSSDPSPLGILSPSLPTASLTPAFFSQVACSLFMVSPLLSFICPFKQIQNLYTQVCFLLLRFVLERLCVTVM
Outline: as §1

ELF3 = target: T3, ELF3 (Homo sapiens, UniProt P78545 1-371)
T3 sequence: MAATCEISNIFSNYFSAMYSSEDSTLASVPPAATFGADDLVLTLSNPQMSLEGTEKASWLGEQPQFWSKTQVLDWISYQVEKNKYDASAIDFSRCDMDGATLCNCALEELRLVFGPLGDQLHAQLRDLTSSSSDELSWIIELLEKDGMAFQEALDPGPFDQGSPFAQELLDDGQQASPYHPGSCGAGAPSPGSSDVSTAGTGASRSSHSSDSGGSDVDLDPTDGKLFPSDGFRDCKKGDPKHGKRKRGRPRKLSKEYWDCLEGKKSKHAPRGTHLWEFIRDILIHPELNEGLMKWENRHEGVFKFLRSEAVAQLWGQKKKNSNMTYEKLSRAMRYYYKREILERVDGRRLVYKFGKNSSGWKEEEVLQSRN
Outline: as §1

ETV7 = target: T4, ETV7 (Homo sapiens, UniProt Q9Y603 1-341)
T4 sequence: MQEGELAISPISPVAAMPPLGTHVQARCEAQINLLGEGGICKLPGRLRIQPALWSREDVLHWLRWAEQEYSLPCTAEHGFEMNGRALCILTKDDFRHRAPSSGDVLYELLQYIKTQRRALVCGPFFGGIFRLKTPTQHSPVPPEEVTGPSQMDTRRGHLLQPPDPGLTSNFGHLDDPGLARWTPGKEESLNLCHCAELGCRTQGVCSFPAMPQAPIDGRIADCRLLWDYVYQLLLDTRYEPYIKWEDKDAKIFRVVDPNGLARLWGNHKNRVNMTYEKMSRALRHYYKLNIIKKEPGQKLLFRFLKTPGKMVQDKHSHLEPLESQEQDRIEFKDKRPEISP
Outline: as §1

ETV3 = target: T5, ETV3 (Homo sapiens, UniProt P41162-2 1-143)
T5 sequence: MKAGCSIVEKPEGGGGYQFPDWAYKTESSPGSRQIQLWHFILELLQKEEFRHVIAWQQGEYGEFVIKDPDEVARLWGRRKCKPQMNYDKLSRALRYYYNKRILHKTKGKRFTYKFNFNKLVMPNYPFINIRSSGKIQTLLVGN
Outline: as §1

ETV6 = ETV6 (Homo sapiens, UniProt P41212 1-452)
Outline: as §1

ELK1 = target: T6, ELK1 (Homo sapiens, UniProt P19419 1-428)
T6 sequence: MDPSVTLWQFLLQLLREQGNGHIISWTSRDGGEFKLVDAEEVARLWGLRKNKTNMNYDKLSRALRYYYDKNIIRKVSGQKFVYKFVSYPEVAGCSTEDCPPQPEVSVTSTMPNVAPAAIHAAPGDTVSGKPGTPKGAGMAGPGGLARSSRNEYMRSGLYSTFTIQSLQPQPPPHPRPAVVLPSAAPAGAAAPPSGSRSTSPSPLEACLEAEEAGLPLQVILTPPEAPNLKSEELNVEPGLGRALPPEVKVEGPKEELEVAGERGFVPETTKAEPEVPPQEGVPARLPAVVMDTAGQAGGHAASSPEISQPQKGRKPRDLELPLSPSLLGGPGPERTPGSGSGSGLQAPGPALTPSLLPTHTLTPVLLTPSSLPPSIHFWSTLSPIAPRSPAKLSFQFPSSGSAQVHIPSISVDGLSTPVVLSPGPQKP
Outline: as §1

GABPA = target: T7, GABPA (Homo sapiens, UniProt Q06546 1-454)
T7 sequence: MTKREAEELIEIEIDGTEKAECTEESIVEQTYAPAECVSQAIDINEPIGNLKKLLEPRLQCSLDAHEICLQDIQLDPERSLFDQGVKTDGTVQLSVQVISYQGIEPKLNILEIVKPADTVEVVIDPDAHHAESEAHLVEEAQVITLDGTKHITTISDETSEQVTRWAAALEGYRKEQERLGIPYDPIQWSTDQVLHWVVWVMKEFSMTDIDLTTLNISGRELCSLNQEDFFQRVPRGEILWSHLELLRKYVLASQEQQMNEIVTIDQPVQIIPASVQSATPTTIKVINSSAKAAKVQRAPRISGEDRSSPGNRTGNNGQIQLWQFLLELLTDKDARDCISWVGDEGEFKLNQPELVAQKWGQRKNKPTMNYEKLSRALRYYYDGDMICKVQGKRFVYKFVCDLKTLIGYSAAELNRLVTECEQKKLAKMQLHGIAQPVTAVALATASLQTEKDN
Outline: as §1

ERF = target: T8, ERF (Homo sapiens, UniProt P50548 1-548)
T8 sequence: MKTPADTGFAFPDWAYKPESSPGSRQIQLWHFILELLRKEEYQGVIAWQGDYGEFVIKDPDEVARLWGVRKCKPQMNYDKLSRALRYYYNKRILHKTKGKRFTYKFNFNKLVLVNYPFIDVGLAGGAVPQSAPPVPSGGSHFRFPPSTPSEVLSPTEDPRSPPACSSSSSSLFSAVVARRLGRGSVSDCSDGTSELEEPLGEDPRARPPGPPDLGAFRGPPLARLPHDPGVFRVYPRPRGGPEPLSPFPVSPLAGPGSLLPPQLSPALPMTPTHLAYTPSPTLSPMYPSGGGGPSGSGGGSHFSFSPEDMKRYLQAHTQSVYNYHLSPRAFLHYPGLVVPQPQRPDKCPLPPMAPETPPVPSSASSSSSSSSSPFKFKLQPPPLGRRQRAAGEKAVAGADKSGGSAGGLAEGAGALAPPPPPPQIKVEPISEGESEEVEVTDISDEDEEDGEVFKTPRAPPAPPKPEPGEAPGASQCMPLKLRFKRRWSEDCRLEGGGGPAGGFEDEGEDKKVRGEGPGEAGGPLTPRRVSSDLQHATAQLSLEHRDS
Outline: as §1

ELF1 = ELF1 (Homo sapiens, UniProt P32519 1-619)
Outline: as §1

SPIB = SPIB (Homo sapiens, UniProt Q01892 1-262)
Outline: as §1

ETV3L = target: T9, ETV3L (Homo sapiens, UniProt Q6ZN32 1-361)
T9 sequence: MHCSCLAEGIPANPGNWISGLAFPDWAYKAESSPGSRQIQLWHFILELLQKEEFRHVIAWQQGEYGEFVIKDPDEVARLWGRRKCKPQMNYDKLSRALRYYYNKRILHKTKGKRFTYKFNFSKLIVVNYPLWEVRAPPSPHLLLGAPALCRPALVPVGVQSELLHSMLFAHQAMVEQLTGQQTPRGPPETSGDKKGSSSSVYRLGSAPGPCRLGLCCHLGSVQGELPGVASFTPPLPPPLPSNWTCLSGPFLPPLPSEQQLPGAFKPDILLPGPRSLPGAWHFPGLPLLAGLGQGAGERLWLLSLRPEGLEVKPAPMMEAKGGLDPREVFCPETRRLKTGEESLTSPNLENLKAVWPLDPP
Outline: as §1

ETS2 = target: T10, ETS2 (Homo sapiens, UniProt P15036 1-469)
T10 sequence: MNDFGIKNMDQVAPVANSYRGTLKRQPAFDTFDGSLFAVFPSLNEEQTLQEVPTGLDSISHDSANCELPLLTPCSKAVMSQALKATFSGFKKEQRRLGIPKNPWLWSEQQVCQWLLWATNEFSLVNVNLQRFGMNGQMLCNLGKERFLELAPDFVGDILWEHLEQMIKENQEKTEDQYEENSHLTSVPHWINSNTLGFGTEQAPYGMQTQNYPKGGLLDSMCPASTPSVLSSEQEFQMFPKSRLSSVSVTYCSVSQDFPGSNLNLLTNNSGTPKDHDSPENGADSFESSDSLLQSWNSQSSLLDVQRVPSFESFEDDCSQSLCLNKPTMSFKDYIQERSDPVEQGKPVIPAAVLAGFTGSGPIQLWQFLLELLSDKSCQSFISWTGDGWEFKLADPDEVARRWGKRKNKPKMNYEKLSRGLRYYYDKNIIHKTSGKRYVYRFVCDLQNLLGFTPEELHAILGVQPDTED
Outline: as §1

SPDEF = target: T11, SPDEF (Homo sapiens, UniProt O95238 1-335)
T11 sequence: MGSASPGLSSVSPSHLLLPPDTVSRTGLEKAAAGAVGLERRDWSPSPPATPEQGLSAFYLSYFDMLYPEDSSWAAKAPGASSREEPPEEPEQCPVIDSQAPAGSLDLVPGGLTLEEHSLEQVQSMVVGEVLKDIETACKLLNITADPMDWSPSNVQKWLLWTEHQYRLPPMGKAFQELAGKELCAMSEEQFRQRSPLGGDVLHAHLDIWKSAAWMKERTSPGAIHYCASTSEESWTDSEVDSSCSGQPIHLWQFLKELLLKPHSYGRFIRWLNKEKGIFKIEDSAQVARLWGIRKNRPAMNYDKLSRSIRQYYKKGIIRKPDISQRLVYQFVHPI
Outline: as §1

ETV5, sequence (P41161 whole entry, the tested form may be a part): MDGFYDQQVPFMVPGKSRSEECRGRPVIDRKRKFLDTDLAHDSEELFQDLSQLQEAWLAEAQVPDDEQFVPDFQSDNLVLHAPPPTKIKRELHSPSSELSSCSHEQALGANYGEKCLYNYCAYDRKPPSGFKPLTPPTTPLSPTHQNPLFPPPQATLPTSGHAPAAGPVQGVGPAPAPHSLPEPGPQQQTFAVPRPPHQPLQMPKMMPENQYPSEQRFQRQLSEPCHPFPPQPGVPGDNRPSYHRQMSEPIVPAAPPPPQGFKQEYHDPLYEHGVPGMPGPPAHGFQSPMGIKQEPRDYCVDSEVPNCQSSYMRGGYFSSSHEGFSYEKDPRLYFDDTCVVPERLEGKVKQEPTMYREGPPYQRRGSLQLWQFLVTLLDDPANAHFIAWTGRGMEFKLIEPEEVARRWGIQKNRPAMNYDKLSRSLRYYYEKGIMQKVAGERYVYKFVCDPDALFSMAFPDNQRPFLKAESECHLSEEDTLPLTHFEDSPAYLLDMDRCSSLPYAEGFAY
ETV6, sequence (P41212 whole entry): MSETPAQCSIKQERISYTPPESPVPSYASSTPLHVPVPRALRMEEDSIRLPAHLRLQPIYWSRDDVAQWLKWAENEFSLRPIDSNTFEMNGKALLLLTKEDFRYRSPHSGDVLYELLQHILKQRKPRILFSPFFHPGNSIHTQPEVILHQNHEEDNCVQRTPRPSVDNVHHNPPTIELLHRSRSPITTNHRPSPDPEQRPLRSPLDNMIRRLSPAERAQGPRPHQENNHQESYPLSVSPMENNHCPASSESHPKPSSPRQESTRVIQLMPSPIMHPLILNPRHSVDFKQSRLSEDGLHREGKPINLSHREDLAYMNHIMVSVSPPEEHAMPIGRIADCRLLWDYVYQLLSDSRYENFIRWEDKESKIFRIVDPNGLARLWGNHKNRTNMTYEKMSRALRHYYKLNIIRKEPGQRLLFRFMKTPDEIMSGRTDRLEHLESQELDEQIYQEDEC
SPIB, sequence (Q01892 whole entry): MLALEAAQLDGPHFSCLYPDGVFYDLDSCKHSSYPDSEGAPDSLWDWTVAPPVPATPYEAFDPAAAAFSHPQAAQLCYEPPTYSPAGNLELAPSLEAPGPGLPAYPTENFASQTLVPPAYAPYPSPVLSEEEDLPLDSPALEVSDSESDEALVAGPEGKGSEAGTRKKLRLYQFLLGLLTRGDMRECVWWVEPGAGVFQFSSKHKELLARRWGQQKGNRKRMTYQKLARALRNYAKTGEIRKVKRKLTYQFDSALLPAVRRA
ELF1, sequence (P32519 whole entry): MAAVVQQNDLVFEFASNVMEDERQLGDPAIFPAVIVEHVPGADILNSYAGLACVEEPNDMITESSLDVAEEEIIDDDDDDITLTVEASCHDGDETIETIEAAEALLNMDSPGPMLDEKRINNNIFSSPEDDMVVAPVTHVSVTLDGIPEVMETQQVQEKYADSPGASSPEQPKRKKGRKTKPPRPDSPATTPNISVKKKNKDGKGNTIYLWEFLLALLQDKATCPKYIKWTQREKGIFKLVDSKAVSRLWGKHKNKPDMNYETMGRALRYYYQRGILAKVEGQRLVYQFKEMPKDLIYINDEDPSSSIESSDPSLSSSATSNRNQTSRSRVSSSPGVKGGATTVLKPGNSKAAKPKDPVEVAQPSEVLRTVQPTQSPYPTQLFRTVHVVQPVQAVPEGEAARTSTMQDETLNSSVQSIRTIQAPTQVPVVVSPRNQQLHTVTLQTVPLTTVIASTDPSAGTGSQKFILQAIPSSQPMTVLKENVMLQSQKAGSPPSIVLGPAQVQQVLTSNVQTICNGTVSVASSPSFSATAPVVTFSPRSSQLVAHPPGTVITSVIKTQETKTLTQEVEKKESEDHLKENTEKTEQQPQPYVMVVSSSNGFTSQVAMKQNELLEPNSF

## AAACAG
ETV5
  binding signal: 1.07 fold enrichment (6-mer frequency, TF over GST control)
SPIC
  binding signal: 1.12 fold enrichment (6-mer frequency, TF over GST control)
ELK4
  binding signal: 1.04 fold enrichment (6-mer frequency, TF over GST control)
ELF3
  binding signal: 1.01 fold enrichment (6-mer frequency, TF over GST control)
ETV7
  binding signal: 1.04 fold enrichment (6-mer frequency, TF over GST control)
ETV3
  binding signal: 1.01 fold enrichment (6-mer frequency, TF over GST control)
ETV6
  binding signal: 1.03 fold enrichment (6-mer frequency, TF over GST control)

## GGCAAT
ELK1
  binding signal: 1 fold enrichment (6-mer frequency, TF over GST control)
GABPA
  binding signal: 1 fold enrichment (6-mer frequency, TF over GST control)
ETV5
  binding signal: 1 fold enrichment (6-mer frequency, TF over GST control)
ELF3
  binding signal: 1.01 fold enrichment (6-mer frequency, TF over GST control)
ERF
  binding signal: 1.02 fold enrichment (6-mer frequency, TF over GST control)

## GTGCCT
ELK1
  binding signal: 1.05 fold enrichment (6-mer frequency, TF over GST control)
ELF1
  binding signal: 1.02 fold enrichment (6-mer frequency, TF over GST control)
SPIB
  binding signal: 1.05 fold enrichment (6-mer frequency, TF over GST control)
ETV5
  binding signal: 1.07 fold enrichment (6-mer frequency, TF over GST control)
SPIC
  binding signal: 1.2 fold enrichment (6-mer frequency, TF over GST control)
ELK4
  binding signal: 1.16 fold enrichment (6-mer frequency, TF over GST control)
ERF
  binding signal: 1.07 fold enrichment (6-mer frequency, TF over GST control)
ETV3L
  binding signal: 1.17 fold enrichment (6-mer frequency, TF over GST control)
ETS2
  binding signal: 1.06 fold enrichment (6-mer frequency, TF over GST control)
SPDEF
  binding signal: 1.02 fold enrichment (6-mer frequency, TF over GST control)
ETV3
  binding signal: 1.07 fold enrichment (6-mer frequency, TF over GST control)
ETV6
  binding signal: 1.02 fold enrichment (6-mer frequency, TF over GST control)
